Laboratory results as given in the supplement of paper PMC10849652.
Targets with a hit are over-represented here; the source holds about 8,800 in all. About 0.5% of all pairs of compound and target were hits.

What was measured:
Assay in all cases: log2 fold change, soluble protein after heating vs DMSO (PISA); higher = thermal stabilisation; K562 lysate, 10 uM; active = over 0.2 and 3.5 SD of the protein, either way, in both replicates (recomputed)
lapatinib = compound: CS(=O)(=O)CCNCc1ccc(-c2ccc3ncnc(Nc4ccc(OCc5cccc(F)c5)c(Cl)c4)c3c2)o1 [lapatinib]
In short: (§1)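 Pellets of K562 cells were dounce-homogenised in PBS pH 7.4 with 1 mM MgCl2, and the crude extract was held at 1 mg/mL protein for a 30 min treatment with 10 μM compound. Aliquots were heated for 3 min over 48°C-58°C and pooled before NP-40 was added to 0.5% at 4°C. The supernatant from 21,000xg for 90 min was quantified by TMTpro 16plex LC-MS/MS with channel sums equalised. Values are reported from duplicates as log-two fold change in thermal stability relative to solvent controls.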

pictilisib = compound: CS(=O)(=O)N1CCN(Cc2cc3nc(-c4cccc5[nH]ncc45)nc(N4CCOCC4)c3s2)CC1 [pictilisib]
In short: as §1

crizotinib = compound: C[C@@H](Oc1cc(-c2cnn(C3CCNCC3)c2)cnc1N)c1c(Cl)ccc(F)c1Cl [crizotinib]
In short: as §1

[1] = compound: C[C@H](C1=CC=C(C=C1)C(=O)NC2=C3C=CNC3=NC=C2)N
In short: as §1

duvelisib = compound: C[C@H](Nc1ncnc2nc[nH]c12)c1cc2cccc(Cl)c2c(=O)n1-c1ccccc1 [duvelisib]
In short: as §1

gandotinib = compound: Cc1cc(Nc2cc(CN3CCOCC3)c3nc(C)c(Cc4ccc(Cl)cc4F)n3n2)n[nH]1 [gandotinib]
In short: as §1

tozasertib = compound: Cc1cc(Nc2cc(N3CCN(C)CC3)nc(Sc3ccc(NC(=O)C4CC4)cc3)n2)n[nH]1 [tozasertib]
In short: as §1

doramapimod = compound: Cc1ccc(-n2nc(C(C)(C)C)cc2NC(=O)Nc2ccc(OCCN3CCOCC3)c3ccccc23)cc1 [doramapimod]
In short: as §1

bafetinib = compound: Cc1ccc(NC(=O)c2ccc(CN3CC[C@H](N(C)C)C3)c(C(F)(F)F)c2)cc1Nc1nccc(-c2cncnc2)n1 [bafetinib]
In short: as §1

[2] = compound: Cc1cccc(CC(=O)N2CCc3c2ccc(-c2cn(C)c4ncnc(N)c24)c3F)n1
In short: as §1

nilotinib = compound: Cc1cn(-c2cc(NC(=O)c3ccc(C)c(Nc4nccc(-c5cccnc5)n4)c3)cc(C(F)(F)F)c2)cn1 [nilotinib]
In short: as §1

[3] = compound: Cc1nc(Nc2n[nH]c3c2CN(C(=O)N[C@H](CN(C)C)c2ccccc2)C3(C)C)c2sccc2n1
In short: as §1

dasatinib = compound: Cc1nc(Nc2ncc(C(=O)Nc3c(C)cccc3Cl)s2)cc(N2CCN(CCO)CC2)n1 [dasatinib]
In short: as §1

[4] = compound: Cc1ncc(-c2ccnc(Nc3ccc(S(C)(=O)=O)cc3)n2)n1C(C)C
In short: as §1

[5] = compound: Cn1cc(-c2ccc3c(c2)CCN3C(=O)Cc2cccc(C(F)(F)F)c2)c2c(N)ncnc21
In short: as §1

quisinostat = compound: Cn1cc(CNCC2CCN(c3ncc(C(=O)NO)cn3)CC2)c2ccccc21 [quisinostat]
In short: as §1

tipifarnib = compound: Cn1cncc1[C@@](N)(c1ccc(Cl)cc1)c1ccc2c(c1)c(-c1cccc(Cl)c1)cc(=O)n2C [tipifarnib]
In short: as §1

[6] = compound: NC(=O)Nc1cc(-c2cccc(F)c2)sc1C(=O)N[C@H]1CCCNC1
In short: as §1

[7] = compound: NC(=O)c1cnc(N[C@@H]2CCCC[C@@H]2N)nc1Nc1cccc(-n2nccn2)c1
In short: as §1

[8] = compound: NC1(c2ccc(-c3nc4ccn5c(=O)[nH]nc5c4cc3-c3ccccc3)cc2)CCC1
In short: as §1

Measured: log2 fold change

TRAPPC12 (UniProt Q8WVT3)
Chain of UniProt Q8WVT3 (Q8WVT3 whole entry, looked up): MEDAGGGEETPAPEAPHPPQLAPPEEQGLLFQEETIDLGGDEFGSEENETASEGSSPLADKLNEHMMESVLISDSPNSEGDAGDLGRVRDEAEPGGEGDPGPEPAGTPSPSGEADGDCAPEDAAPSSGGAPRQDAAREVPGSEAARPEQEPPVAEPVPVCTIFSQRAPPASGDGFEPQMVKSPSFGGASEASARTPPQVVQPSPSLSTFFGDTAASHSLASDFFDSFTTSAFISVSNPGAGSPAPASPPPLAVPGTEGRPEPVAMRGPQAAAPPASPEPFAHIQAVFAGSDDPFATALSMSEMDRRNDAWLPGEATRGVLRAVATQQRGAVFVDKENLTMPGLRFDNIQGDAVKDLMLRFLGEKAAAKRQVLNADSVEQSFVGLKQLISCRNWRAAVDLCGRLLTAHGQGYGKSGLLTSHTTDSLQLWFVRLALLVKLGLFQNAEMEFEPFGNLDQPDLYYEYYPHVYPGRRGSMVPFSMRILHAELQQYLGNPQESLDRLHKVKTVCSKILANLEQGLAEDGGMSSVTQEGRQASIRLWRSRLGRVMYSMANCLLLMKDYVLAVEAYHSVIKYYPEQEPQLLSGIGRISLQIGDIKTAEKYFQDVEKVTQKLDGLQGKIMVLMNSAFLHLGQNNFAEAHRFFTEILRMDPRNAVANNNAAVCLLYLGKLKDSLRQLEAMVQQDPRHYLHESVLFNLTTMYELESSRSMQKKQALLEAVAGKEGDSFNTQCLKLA
inactive: lapatinib 0.02 | pictilisib -0.017 | crizotinib -0.033 | [1] -0.017 | duvelisib 0.012 | gandotinib -0.042 | tozasertib -0.029 | doramapimod -0.036 | bafetinib -0.039 | [2] 0.048 | nilotinib -0.007 | [3] 0.025 | dasatinib 0.024 | [4] -0.05 | [5] 0.038 | quisinostat 0.003 | tipifarnib 0.039 | [6] -0.018 | [7] -0.007 | [8] 0.013

TPX2 (UniProt Q9ULW0)
inactive: lapatinib 0.008 | pictilisib 0.032 | crizotinib 0.023 | [1] 0.01 | duvelisib 0.002 | gandotinib 0.04 | tozasertib -0.003 | doramapimod 0.049 | bafetinib -0.023 | [2] -0.011 | nilotinib -0.001 | [3] 0.007 | dasatinib -0.002 | [4] 0.002 | [5] 0 | quisinostat -0.04 | tipifarnib -0.007 | [6] -0.021 | [7] -0.02 | [8] -0.004

TMEM87A (UniProt Q8NBN3)
Chain of UniProt Q8NBN3 (Q8NBN3 whole entry, looked up): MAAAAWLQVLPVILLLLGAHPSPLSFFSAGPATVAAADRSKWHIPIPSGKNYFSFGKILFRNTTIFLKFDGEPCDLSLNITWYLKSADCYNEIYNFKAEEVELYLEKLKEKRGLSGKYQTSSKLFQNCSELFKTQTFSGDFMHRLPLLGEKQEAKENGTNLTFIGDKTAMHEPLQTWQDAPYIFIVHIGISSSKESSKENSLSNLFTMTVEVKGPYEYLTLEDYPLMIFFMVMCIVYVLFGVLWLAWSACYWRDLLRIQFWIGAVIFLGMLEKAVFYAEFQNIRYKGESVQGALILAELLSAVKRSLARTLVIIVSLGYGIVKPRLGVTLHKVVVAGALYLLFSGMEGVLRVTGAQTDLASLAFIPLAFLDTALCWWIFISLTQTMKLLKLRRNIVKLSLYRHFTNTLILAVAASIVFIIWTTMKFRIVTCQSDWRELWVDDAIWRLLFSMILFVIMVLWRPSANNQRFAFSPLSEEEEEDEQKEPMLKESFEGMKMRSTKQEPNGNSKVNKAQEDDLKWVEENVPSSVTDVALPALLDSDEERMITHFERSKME
active: gandotinib 0.242 | [2] 0.248
inactive: lapatinib -0.007 | pictilisib -0.015 | crizotinib 0.016 | [1] -0.082 | duvelisib 0.012 | tozasertib -0.029 | doramapimod 0.026 | bafetinib -0.007 | nilotinib -0.009 | [3] 0.055 | dasatinib -0.007 | [4] 0.027 | [5] 0.03 | quisinostat -0.021 | tipifarnib 0.024 | [6] 0.003 | [7] 0.03 | [8] 0.017

TTC12 isoform 2 (UniProt Q9H892)
inactive: lapatinib -0.053 | pictilisib -0.153 | crizotinib -0.068 | [1] -0.416 | duvelisib 0.143 | gandotinib 0.031 | tozasertib 0.092 | doramapimod 0.022 | bafetinib -0.14 | nilotinib -0.128 | [3] -0.073 | dasatinib -0.143 | [4] 0.018 | [5] 0.004 | quisinostat 0.033 | tipifarnib 0.075 | [6] 0.007 | [7] -0.041 | [8] -0.073
active: [2] 0.445

TLK2 isoform 2 (UniProt Q86UE8)
Chain of UniProt Q86UE8 (Q86UE8 whole entry, looked up): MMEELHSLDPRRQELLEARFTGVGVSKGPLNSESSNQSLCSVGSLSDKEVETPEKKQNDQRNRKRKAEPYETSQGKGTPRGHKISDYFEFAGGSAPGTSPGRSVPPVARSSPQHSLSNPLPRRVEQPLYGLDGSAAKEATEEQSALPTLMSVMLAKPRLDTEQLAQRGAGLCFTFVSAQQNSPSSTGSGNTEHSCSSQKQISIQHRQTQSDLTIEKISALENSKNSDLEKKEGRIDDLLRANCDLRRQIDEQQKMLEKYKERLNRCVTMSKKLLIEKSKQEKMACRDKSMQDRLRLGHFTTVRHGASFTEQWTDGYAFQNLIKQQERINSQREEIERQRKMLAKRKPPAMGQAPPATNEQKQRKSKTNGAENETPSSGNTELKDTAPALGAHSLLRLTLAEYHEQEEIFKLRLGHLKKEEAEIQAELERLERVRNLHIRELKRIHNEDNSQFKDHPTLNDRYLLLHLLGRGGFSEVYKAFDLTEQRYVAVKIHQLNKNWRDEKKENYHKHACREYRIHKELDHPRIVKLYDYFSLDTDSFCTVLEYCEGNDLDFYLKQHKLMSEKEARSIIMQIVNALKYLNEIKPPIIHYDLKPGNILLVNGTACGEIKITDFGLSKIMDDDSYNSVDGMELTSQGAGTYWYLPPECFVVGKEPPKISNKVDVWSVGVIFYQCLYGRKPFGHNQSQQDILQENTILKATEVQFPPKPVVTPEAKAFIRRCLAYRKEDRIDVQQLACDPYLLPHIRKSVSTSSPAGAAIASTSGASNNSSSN
inactive: lapatinib -0.041 | pictilisib 0.112 | crizotinib -0.029 | [1] -0.115 | duvelisib -0.042 | tozasertib 0.126 | doramapimod 0.006 | bafetinib 0.004 | [2] 0.049 | nilotinib -0.008 | [3] 0.243 | dasatinib -0.004 | [4] 0.162 | [5] 0.007 | quisinostat -0.099 | tipifarnib 0.005 | [6] 0.073 | [7] 0.048 | [8] -0.035
active: gandotinib 0.351

TUBB3 (UniProt Q13509)
inactive: lapatinib 0.015 | pictilisib 0.032 | crizotinib -0.027 | [1] 0.018 | duvelisib 0.026 | gandotinib 0.02 | tozasertib 0.001 | doramapimod -0.005 | bafetinib 0.021 | [2] 0.001 | nilotinib 0.029 | [3] -0.028 | dasatinib -0.027 | [4] -0.003 | [5] 0.024 | quisinostat -0.004 | tipifarnib -0.013 | [6] 0.039 | [7] 0.006 | [8] 0.006

TRIP12 isoform 2 (UniProt Q14669)
Chain of UniProt Q14669 (Q14669 whole entry, looked up): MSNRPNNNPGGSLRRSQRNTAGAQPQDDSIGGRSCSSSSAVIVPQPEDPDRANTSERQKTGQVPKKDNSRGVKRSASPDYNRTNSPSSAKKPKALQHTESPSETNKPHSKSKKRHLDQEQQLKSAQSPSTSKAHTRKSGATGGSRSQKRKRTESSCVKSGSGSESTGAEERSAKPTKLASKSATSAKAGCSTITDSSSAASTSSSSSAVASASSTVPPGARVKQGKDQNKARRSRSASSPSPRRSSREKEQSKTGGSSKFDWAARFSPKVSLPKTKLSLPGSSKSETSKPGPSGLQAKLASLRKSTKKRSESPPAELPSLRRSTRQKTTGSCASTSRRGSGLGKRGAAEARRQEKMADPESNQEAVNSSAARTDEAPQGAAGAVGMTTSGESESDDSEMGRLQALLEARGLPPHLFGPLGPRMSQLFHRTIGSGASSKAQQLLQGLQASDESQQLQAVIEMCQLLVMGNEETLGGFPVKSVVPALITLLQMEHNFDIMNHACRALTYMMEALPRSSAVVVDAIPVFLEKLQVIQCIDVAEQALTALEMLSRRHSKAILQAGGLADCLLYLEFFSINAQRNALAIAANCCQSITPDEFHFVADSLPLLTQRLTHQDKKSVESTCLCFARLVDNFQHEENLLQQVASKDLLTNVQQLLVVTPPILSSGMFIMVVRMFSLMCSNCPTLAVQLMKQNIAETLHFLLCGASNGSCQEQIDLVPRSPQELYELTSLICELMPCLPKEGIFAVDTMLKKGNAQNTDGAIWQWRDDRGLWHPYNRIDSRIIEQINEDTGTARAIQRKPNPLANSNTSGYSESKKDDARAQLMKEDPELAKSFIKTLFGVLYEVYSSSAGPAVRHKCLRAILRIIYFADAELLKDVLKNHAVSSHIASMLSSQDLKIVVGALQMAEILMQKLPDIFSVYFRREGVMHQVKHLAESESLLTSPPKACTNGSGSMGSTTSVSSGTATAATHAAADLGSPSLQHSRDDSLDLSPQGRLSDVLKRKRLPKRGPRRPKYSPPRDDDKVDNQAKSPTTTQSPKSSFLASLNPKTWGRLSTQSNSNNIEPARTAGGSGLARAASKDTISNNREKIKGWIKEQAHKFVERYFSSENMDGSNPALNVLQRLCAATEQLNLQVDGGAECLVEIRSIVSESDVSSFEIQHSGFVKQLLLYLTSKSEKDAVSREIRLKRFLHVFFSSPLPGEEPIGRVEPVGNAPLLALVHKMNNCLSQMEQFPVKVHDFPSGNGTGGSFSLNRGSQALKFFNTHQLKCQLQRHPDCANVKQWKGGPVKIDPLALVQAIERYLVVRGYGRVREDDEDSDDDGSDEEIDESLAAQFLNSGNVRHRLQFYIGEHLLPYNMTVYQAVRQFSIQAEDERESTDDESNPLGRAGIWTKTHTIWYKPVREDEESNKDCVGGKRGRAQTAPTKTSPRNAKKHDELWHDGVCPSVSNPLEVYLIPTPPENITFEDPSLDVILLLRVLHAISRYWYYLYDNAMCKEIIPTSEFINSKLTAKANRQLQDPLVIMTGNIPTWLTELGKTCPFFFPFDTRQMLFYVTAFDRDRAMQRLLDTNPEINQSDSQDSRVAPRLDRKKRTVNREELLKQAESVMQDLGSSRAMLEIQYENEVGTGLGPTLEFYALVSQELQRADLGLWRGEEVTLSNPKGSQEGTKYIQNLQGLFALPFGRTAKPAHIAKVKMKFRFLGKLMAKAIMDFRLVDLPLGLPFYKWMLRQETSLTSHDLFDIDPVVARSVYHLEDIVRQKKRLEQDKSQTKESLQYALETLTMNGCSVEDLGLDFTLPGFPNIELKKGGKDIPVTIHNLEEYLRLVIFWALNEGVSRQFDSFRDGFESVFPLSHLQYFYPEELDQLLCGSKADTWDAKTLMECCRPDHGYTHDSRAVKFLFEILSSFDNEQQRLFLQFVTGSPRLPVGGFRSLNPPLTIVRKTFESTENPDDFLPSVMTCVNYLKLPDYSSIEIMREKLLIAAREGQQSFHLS
inactive: lapatinib -0.109 | pictilisib 0.016 | crizotinib -0.029 | [1] -0.012 | duvelisib 0.05 | gandotinib -0.042 | tozasertib 0.024 | doramapimod -0.006 | bafetinib -0.06 | [2] 0.06 | nilotinib -0.019 | [3] 0.011 | dasatinib 0.003 | [4] 0.001 | [5] 0.039 | quisinostat -0.065 | tipifarnib -0.017 | [6] 0.057 | [7] 0.016 | [8] 0.003

TROAP (UniProt Q12815)
inactive: lapatinib 0.001 | pictilisib -0.088 | crizotinib 0.038 | [1] -0.065 | duvelisib -0.095 | gandotinib 0.072 | tozasertib -0.009 | doramapimod -0.008 | bafetinib -0.1 | [2] 0.004 | nilotinib -0.041 | [3] 0.023 | dasatinib -0.071 | [4] 0.037 | [5] 0.043 | quisinostat -0.096 | tipifarnib -0.005 | [6] 0.007 | [7] 0.031 | [8] -0.018

TPM3 (UniProt P06753)
Chain of UniProt P06753 (P06753 whole entry, looked up): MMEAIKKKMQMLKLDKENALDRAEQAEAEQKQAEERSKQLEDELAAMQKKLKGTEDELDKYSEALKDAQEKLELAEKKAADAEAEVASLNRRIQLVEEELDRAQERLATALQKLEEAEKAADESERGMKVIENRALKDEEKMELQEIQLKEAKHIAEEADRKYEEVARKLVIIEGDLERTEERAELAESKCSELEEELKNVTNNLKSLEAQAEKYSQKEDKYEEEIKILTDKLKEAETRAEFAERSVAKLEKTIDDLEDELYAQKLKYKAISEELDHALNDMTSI
inactive: lapatinib 0.014 | pictilisib 0.005 | crizotinib 0.022 | [1] 0.123 | duvelisib 0.009 | gandotinib -0.039 | tozasertib -0.003 | doramapimod -0.022 | bafetinib 0.052 | [2] -0.088 | nilotinib 0.014 | [3] -0.033 | dasatinib 0.023 | [4] 0.028 | [5] -0.012 | quisinostat 0.046 | tipifarnib 0.033 | [6] -0.042 | [7] -0.02 | [8] 0.034

UBE2L6 (UniProt O14933)
Chain of UniProt O14933 (O14933 whole entry, looked up): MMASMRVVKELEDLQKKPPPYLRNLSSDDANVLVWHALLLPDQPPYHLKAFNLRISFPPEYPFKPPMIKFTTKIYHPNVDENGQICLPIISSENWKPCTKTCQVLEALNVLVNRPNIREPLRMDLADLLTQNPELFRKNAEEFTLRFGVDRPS
inactive: lapatinib 0.059 | pictilisib 0.062 | crizotinib -0.014 | [1] 0.088 | duvelisib 0.033 | gandotinib -0.105 | tozasertib 0.109 | doramapimod -0.013 | bafetinib -0.267 | [2] -0.024 | nilotinib 0.038 | [3] -0.139 | dasatinib -0.018 | [4] 0.036 | [5] -0.055 | quisinostat 0.024 | tipifarnib 0.043 | [6] -0.032 | [7] -0.002 | [8] -0.096

TERF2IP (UniProt Q9NYB0)
inactive: lapatinib -0.007 | pictilisib 0.007 | crizotinib 0.021 | duvelisib 0.022 | gandotinib -0.122 | tozasertib -0.023 | doramapimod -0.016 | bafetinib 0.004 | [2] -0.181 | nilotinib 0.012 | [3] 0.013 | dasatinib 0.018 | [4] 0.009 | [5] 0.005 | quisinostat 0.024 | tipifarnib -0.012 | [6] 0.011 | [7] -0.017 | [8] -0.003
active: [1] 0.249

TMEM263 (UniProt Q8WUH6)
inactive: lapatinib 0.149 | pictilisib 0.015 | crizotinib 0.06 | [1] -0.072 | duvelisib 0.02 | gandotinib 0.178 | tozasertib -0.066 | doramapimod 0.112 | bafetinib -0.028 | [2] 0.208 | nilotinib 0.151 | [3] 0.153 | dasatinib -0.134 | [4] -0.079 | [5] 0.011 | quisinostat 0.021 | [6] 0.063 | [7] -0.021 | [8] -0.154
active: tipifarnib -0.512

TTC38 (UniProt Q5R3I4)
inactive: lapatinib -0.034 | pictilisib -0.029 | crizotinib 0.031 | [1] 0.213 | duvelisib -0.022 | gandotinib -0.116 | tozasertib -0.011 | bafetinib 0.065 | [2] -0.186 | nilotinib 0.02 | [3] 0.016 | dasatinib 0.029 | [4] 0.059 | [5] -0.003 | tipifarnib 0.026 | [6] -0.036 | [7] 0.015 | [8] 0.029
active: doramapimod 0.301 | quisinostat 0.293

TUBB (UniProt P07437)
Chain of UniProt P07437 (P07437 whole entry, looked up): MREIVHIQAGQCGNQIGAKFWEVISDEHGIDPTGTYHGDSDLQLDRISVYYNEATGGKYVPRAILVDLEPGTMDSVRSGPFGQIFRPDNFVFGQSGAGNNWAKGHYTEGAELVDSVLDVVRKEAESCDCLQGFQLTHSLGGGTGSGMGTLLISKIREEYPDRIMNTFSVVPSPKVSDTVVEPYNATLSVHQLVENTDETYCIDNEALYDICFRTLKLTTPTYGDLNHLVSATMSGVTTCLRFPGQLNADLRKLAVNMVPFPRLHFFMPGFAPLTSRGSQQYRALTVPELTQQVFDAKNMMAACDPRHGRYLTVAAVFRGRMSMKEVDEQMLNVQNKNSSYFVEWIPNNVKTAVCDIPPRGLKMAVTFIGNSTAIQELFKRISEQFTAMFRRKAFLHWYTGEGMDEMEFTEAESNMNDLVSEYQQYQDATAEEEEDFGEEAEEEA
inactive: lapatinib -0.035 | pictilisib -0.002 | crizotinib -0.043 | [1] -0.005 | duvelisib 0.008 | gandotinib 0.065 | tozasertib -0.022 | doramapimod -0.047 | bafetinib 0.024 | [2] -0.01 | nilotinib 0.067 | [3] 0.016 | dasatinib -0.043 | [4] -0.001 | [5] -0.011 | quisinostat 0.004 | tipifarnib 0.022 | [6] 0.048 | [7] -0.022 | [8] -0.003

TBC1D2B (UniProt Q9UPU7)
inactive: lapatinib 0.076 | pictilisib 0.006 | crizotinib 0.041 | [1] 0.007 | duvelisib 0.027 | gandotinib -0.096 | tozasertib -0.005 | doramapimod 0.007 | bafetinib -0.057 | [2] 0.052 | nilotinib -0.019 | [3] 0.038 | dasatinib -0.008 | [4] -0.07 | [5] 0.055 | quisinostat 0.007 | tipifarnib -0.087 | [6] 0.007 | [7] -0.021 | [8] 0.006

UFM1 (UniProt P61960)
Chain of UniProt P61960 (P61960 whole entry, looked up): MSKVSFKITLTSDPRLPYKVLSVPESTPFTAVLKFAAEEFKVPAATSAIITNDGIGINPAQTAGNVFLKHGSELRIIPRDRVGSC
active: [1] 0.566
inactive: lapatinib 0.134 | pictilisib 0.033 | crizotinib 0.191 | duvelisib 0.077 | gandotinib -0.36 | tozasertib -0.002 | doramapimod 0.022 | bafetinib 0.102 | [2] -0.319 | nilotinib 0.042 | [3] 0 | dasatinib -0.037 | [4] 0.107 | [5] -0.032 | quisinostat 0.321 | tipifarnib 0.088 | [6] -0.116 | [7] -0.063 | [8] 0.043
